Here are results for 53 compounds from PubChem BioAssay AID1645855 (Buhrlage Lab, Dana-Farber Cancer Institute and Novartis …, 2021).

The structures appear in SMILES notation. Among all 47,000 compounds or so, about 3,100 (6.6%) were called active. Rule as the data show it: active = inhibition above about 30%; inactive = the rest. This excerpt belongs to a sample that is enriched for actives.

Sequence of Ubiquitin carboxyl-terminal hydrolase 17-like protein 5 (Homo sapiens) (A8MUK1 whole entry, looked up): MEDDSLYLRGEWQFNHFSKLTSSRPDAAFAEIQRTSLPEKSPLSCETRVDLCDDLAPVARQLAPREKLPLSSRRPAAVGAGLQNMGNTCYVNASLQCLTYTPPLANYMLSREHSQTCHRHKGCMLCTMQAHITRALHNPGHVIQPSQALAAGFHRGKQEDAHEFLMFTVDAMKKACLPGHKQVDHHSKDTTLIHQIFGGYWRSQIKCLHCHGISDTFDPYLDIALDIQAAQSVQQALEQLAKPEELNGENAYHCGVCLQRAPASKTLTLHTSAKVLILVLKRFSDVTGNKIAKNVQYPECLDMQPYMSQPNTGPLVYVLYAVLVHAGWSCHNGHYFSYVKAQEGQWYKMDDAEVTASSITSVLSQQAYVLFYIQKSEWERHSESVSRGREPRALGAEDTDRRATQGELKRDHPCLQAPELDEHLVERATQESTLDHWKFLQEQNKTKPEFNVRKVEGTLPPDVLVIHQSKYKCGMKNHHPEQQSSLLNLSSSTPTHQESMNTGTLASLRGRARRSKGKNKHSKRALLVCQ

The assay addresses Ubiquitin carboxyl-terminal hydrolase 17-like protein 5 (Homo sapiens) (UniProt A8MUK1). In words: blocks human USP17 ubiquitin-rhodamine cleavage (AID 1645855). The conditions noted are these: purified USP17, Ub-rhodamine cleavage fluorescence, 3 h; at 50 µM; stronger effect = higher value.
Consider `COc1ccc2[nH]c(C)c(CCNC(=O)c3cccs3)c2c1`, for which the inhibition was 0.591% (inactive).

With `Cc1cccc(NS(=O)(=O)c2ccc3nnc(C)n3c2)c1`, the inhibition is 4.3% (inactive).

As to `CCS(=O)(=O)Nc1cc(S(=O)(=O)Nc2cc(Cl)ccc2Cl)ccc1N1CCOCC1`, the inhibition is -13% (inactive).

Regarding `Cc1ccc(NC(=O)CCOc2ccccc2)cc1S(=O)(=O)Nc1ccccc1Cl`, the inhibition is 39.7% (active).

Turning to `COc1ccccc1N1CCN(C(=O)CSc2cc(=O)n(C)c3cc(Cl)ccc23)CC1`, the inhibition was -7.92% (inactive).

Turning to `O=C(c1noc2c1CCCC2)N1CCCC(c2ccn[nH]2)C1` (stereo not drawn), the inhibition was 0.07% (inactive).

For the compound `Cc1cccc(CNC(=O)C2CCCN(S(=O)(=O)Cc3ccc(F)cc3)C2)c1` (stereo not drawn), the inhibition is 56.7% (active).

With `CC(C)=CCc1cc(O)ccc1O`, the inhibition is 4.38% (inactive).

For `Cc1ccc(-n2c3c(c(=O)[nH]c2=O)CN(Cc2ccco2)CN3)cc1`, the inhibition was -9.75% (inactive).

Take `O=C(CN(C(=O)c1ccccc1)C1CCCCC1)Nc1nc(-c2ccccc2)cs1`: the inhibition is 11.1% (inactive).

`COc1ccc(F)cc1-c1ccccc1CC1CNCCNC1=O` (stereo not drawn): the inhibition is -14.6% (inactive).

Consider `COc1ccc(-c2nc(-c3nnn(Cc4cccc(F)c4)c3C)no2)cc1`, for which the inhibition was -0.491% (inactive).

For `O=C(CCCn1c(=O)c2ccccc2n(Cc2ccccc2F)c1=O)NC1CCCC1`, the inhibition was 21.6% (inactive).

With `CC(=O)CCCSc1ncnc2c1sc1nc(N3CCOCC3)c3c(c12)CC(C)(C)OC3`, the inhibition is 16.1% (inactive).

With `Cc1ccc(CN2CCC(N3CCN(C(=O)c4c(C)nn(C)c4C)CC3=O)CC2)cc1`, the inhibition is 2.05% (inactive).

As for `COc1ccc2[nH]c3c(c2c1)CCN1C(=O)N([C@@H](C)C(=O)NCC(=O)O)C(=O)[C@]31C`, the inhibition is 9.34% (inactive).

For `O=C(c1sc2cnccc2c1-n1cccc1)N1CCc2ccccc2C1`, the inhibition is 8.13% (inactive).

On to `COc1ccc(-c2nc(N(Cc3ccccc3)C(=O)CN3CCOCC3)sc2C)cc1`, for which the inhibition is -13.9% (inactive).

Take `COCCCn1c(=O)c2ccccc2n(Cc2nc(-c3ccccc3)no2)c1=O`: the inhibition is -3.49% (inactive).

In the case of `CC(=O)Nc1ccc(-n2cnc(C(=O)N3CCN(c4cccc(C)c4)CC3)c2)nc1`, the inhibition is -7.95% (inactive).

For the compound `CCn1cc(CN2C[C@@H](O)[C@H](NC(=O)c3ccccn3)C2)c(C)n1`, the inhibition was 12.4% (inactive).

`CC(C)n1ncc2[nH]c(C3CCCN(C(=O)Nc4ccc(F)cc4)C3)nc21` (stereo not drawn): the inhibition is -4.82% (inactive).

Regarding `CCn1c(CC(=O)Nc2ccccc2)nnc1SCC(=O)N1CCOCC1`, the inhibition is 1.1% (inactive).

For `CCC(=O)c1ccc(OCC(=O)Nc2ccc3c(c2)CCC3)cc1`, the inhibition is 4.25% (inactive).

Turning to `CCC(Oc1ccccc1)C(=O)NCc1ccc2c(c1)OCO2` (stereo not drawn), the inhibition is -0.19% (inactive).

On to `CC1(C(=O)NCc2cccc(Cl)c2)Oc2cccnc2NC1=O` (stereo not drawn), for which the inhibition was -7.83% (inactive).

As for `CC(=O)Nc1ccc2c(c1)nc(CCN1CCCC1)n2C`, the inhibition is -8.68% (inactive).

Consider `CC(C)N1CCN(C(=O)Cn2c(=O)n(-c3ccccc3)c3ncccc32)CC1`, for which the inhibition was -9.73% (inactive).

As to `CC1=C(c2ccc(F)cc2)S(=O)(=O)N=C1Nc1ccccc1Cl`, the inhibition is 22.6% (inactive).

Regarding `COc1ccc(CNC(=O)c2cccc3cccnc23)cc1`, the inhibition is 40.3% (active).

On to `O=C(COc1ccc2ccccc2c1)NCc1nnnn1-c1ccc(Cl)cc1`, for which the inhibition was 49.4% (active).

Consider `N#Cc1cccc(NC(=O)C2Cc3ccccc3CN2C(=O)c2ccccc2)c1` (stereo not drawn), for which the inhibition is -4.46% (inactive).

Take `CSc1ccccc1NC(=O)c1ccc(N2CCCC2)nn1`: the inhibition is 56.7% (active).

As for `CCN(CC)c1nc2ccccc2nc1C(=O)Nc1ccc(N2CCOCC2)cc1`, the inhibition was -6.91% (inactive).

Take `CC(=O)O[C@H]1C[C@@]23COC(=O)/C=C(\C)CCOC(=O)/C=C/C=C\C(=O)O[C@@H]4C[C@@H](O[C@@H]2C=C1C)[C@@]1(CO1)[C@]43C`: the inhibition was -0.539% (inactive).

Take `COc1ccc(CNC(=O)CCc2c(C)nn(-c3cc(N(C)C)ncn3)c2C)cc1`: the inhibition was -0.38% (inactive).

As to `COc1ccc(C(NC(=O)CN(C)Cc2ccc3c(c2)OCO3)c2ccccc2)cc1` (stereo not drawn), the inhibition was 35.3% (active).

In the case of `CC1(C(=O)NC2CCCC2)Cn2c(cc3ccccc32)C(=O)N1c1ccc(F)cc1` (stereo not drawn), the inhibition was 62.5% (active).

For `CC(=O)N1CCc2cc(C(O)CN3CCN(c4ccccc4)CC3)ccc21` (stereo not drawn), the inhibition was 47.6% (active).

As for `CCN1CCC2(CC1)OC(=O)C(C)=C2C(=O)Nc1cc(C)ccc1C`, the inhibition was -4.59% (inactive).

In the case of `O=C(Nc1cc(Cl)ccc1F)c1cnc(-c2ccccc2)nc1-c1ccncc1`, the inhibition was -172% (inactive).

Regarding `Cc1cc(C)c(Cn2cccc2C2=NC(Cc3ccccc3)CO2)c(C)c1` (stereo not drawn), the inhibition is 7.3% (inactive).

Regarding `O=C(Nc1cccnc1Cl)c1noc2c1COc1ccccc1-2`, the inhibition is 15% (inactive).

Take `Cc1ccc(Cc2nc(CC(=O)Nc3ccc(F)cc3F)n[nH]2)cc1`: the inhibition is 12.8% (inactive).

As for `Cc1sc(NC(=O)CS(=O)(=O)c2ccc(F)cc2)c(C(N)=O)c1C`, the inhibition is -84% (inactive).

On to `CNS(=O)(=O)c1ccc(CNC(=O)c2cc(-c3ccc(C)cc3)no2)cc1`, for which the inhibition was 65% (active).

With `Cc1c(Cl)c([N+](=O)[O-])nn1CCCC(=O)NC(C)c1ccccc1` (stereo not drawn), the inhibition is -29.5% (inactive).

As to `O=C(Cn1cc(S(=O)(=O)Cc2ccccc2F)c2ccccc21)N1CCCCCC1`, the inhibition is -0.288% (inactive).

Consider `CC(=O)N1CC[C@H]2COC(=O)N(Cc3ccccc3)[C@@H]2C1`, for which the inhibition was 5.56% (inactive).

Consider `COc1cc(C)c(CN2CCc3c(nc4cc(-c5cc(C)on5)[nH]n4c3=O)C2)cc1OC`, for which the inhibition was 4.84% (inactive).

On to `Cc1ccc(Cn2c(C)c(CNCCC3=CCCCC3)c(C(=O)O)c2C)cc1`, for which the inhibition is 7.92% (inactive).

On to `Cc1nc(-c2ccc(C)c(S(=O)(=O)NCC(=O)Nc3cccc(Cl)c3)c2)no1`, for which the inhibition is -1.55% (inactive).

`CCc1nc(SCC(=O)Nc2cc(Cl)ccc2Cl)c2oc3ccccc3c2n1`: the inhibition was 20.6% (inactive).

One may read the inhibition as the drop in the measured response relative to a control, in per cent.
